Screens (PubChem)
Sampled rows, rich in hits. Any-hit rate of the full collection: about 10%.
MCF10A rereplic: DNA re-replication induction in MCF 10a cells; MCF 10A DNA re-replication, Hoechst nuclear intensity, 48 h; Potency, µM (top dose mostly 46.1 µM), most hits filed as activators; 350,000 tested, 2.9% active; AID 624296; further: nearly all actives have a fitted effect of over 50% in size
RORg inh: blocks mouse ROR gamma transcriptional activity | AID 2551 | Potency, µM (series often up to 53.6 µM), most hits filed as inhibitors | P51450 | 310,000 tested, 5.4% active | Drosophila S2 Gal4-RORgamma UAS-luciferase reporter, 20 h; further: nearly all actives have a fitted effect of over 60% in size
Target sequence (P51450 whole entry, looked up, the tested form may be a part): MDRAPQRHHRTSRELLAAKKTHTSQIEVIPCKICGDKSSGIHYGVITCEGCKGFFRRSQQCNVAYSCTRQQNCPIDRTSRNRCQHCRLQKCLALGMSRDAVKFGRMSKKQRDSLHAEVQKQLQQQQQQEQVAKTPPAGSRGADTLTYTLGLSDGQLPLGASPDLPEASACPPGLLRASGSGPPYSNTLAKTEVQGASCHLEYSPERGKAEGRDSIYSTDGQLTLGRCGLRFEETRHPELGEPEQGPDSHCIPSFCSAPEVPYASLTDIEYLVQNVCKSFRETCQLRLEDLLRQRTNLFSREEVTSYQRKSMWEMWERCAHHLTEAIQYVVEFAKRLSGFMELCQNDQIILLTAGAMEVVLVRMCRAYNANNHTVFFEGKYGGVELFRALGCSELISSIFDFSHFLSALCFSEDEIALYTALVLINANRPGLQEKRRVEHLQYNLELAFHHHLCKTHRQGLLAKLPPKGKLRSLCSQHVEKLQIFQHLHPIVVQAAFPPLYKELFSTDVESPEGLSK
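Read-out: Photinus luciferase luminescence; inhibitors lower reporter signal. Insect Schneider cells with Gal4-ROR gamma fusion under metallothionein promoter, UAS reporter; 700 uM final copper sulfate induction, 20 hr, ambient temperature.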
SW480 rerep: induces DNA re-replication in SW480 colon adenocarcinoma cells; SW480 DNA re-replication, Hoechst DNA content imaging, 48 h; Potency, µM (series often up to 46.1 µM), usual class: activators; 340,000 tested, 1.8% active; AID 624297; further: nearly all actives have a fitted effect of over 55% in size
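Compounds, transferred as 23 nL by pin tool, were incubated with cells for 48 hr; DNA content per nucleus was then quantified by Hoechst staining and fluorescence plate imaging.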
VP16 counter: Gal4-VP16 reporter inhibition counter-screen; Drosophila S2 Gal4-VP16 UAS-luciferase, luminescence, 20 h; Potency, µM (titrated, usually from 53.6 µM), most hits filed as inhibitors; 310,000 tested, 3.5% active; AID 2546;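 further: Gal4-VP16 expression switched on by copper sulfate through the metallothionein promoter; nearly all actives have a fitted effect of over 50% in size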
ELG1 DNA repair: inhibitors of ELG1-dependent DNA repair in HEK293T cells; 330,000 tested, 2.3% active; HEK293T ELG1-luciferase reporter, luminescence, 16 h; DNA damage induced by 5-fluorouridine; AID 504467; Potency, µM (series often up to 46.1 µM), hits mostly inhibitors; further: nearly all actives have a fitted effect of over 55% in size
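Quantitative HTS, concentration-response format. 2,000 cells/well co-treated with 5-fluorouridine and compound, 16 hr in 5% CO2 at 37 °C; ONE-Glo luminescence read after 30 min.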
Of the large screens only hits and unclear results are named; the others gave an inactive call. The call rests on the fitted dose curve; in most records, active means well fitted curve in the direction sought with a large enough effect; inconclusive means small, poorly fitted or top-dose-only effect, or another doubt; inactive means no such curve, though single readings can be large; an effect the other way counts as inactive or inconclusive.

O=C(Cc1ccccc1)Nc1ccccc1C(=O)NCC1CCCO1 (centres undefined)	none
CN1C(=O)/C(=C\c2ccc(OC(=O)c3ccco3)cc2)SC1=S	ELG1 DNA repair inconclusive
N#Cc1nc(-c2cccs2)oc1NCc1ccc2c(c1)OCO2	none
CCOc1ccc(C(C)NC(=O)c2ccccc2F)cc1 (centres undefined)	none
Cc1cc(Br)ccc1NC(=S)NCCc1ccccc1	RORg inh 2.5µM, VP16 counter 6.3µM
CCOc1ccccc1NC(=O)COC(=O)c1cnc(C)cn1	none (no result: RORg inh, VP16 counter)
COc1ccc(N2CCN(C(=S)Nc3ccc(OC)cc3OC)CC2)cc1	none
Cc1cccc(C)c1NC(=S)Nc1ccc(Cl)c(Cl)c1	RORg inh 6.3µM, VP16 counter inconclusive
Cc1ccc2nc(C3CCCN(C(=S)Nc4cccc(C)c4C)C3)[nH]c2c1 (centres undefined)	RORg inh 11µM, VP16 counter inconclusive, ELG1 DNA repair inconclusive
CCN(CC)C(=S)NC(=O)c1ccc(OC)c(Br)c1	RORg inh 0.35µM, VP16 counter 0.5µM
Cc1ccc(C(=O)Nc2ccc(S(=O)(=O)NCc3ccco3)cc2)cc1	ELG1 DNA repair inconclusive
O=C1C2CCCN2C(c2ccc(F)cc2)N1c1nccs1 (centres undefined)	RORg inh inconclusive
CCc1cccc(C)c1NC(=S)NCc1cccn1C	RORg inh inconclusive, ELG1 DNA repair inconclusive
COc1ccc(OC)c(NC(=O)CSc2ncnc3c2cnn3-c2ccccc2Cl)c1	MCF10A rereplic inconclusive, RORg inh inconclusive, VP16 counter 1.4µM, ELG1 DNA repair 9.2µM
COc1ccc(CCN=C(N)C(C)c2ccccc2)cc1OC (centres undefined)	none
CC(=O)c1c(C)[nH]c(C(=O)Nc2ccc(C)cn2)c1C	RORg inh 2µM, VP16 counter inconclusive, ELG1 DNA repair inconclusive
Cc1c(Cl)cccc1NC(=S)NCc1ccco1	RORg inh 5µM, VP16 counter inconclusive, ELG1 DNA repair inconclusive
Cc1cc2cc(C(c3nnnn3C3CCCC3)N(Cc3cccnc3)Cc3ccco3)c(=O)[nH]c2cc1C (centres undefined)	MCF10A rereplic inconclusive, SW480 rerep inconclusive, ELG1 DNA repair 18µM
CCN(CC)S(=O)(=O)c1cc(C(=O)Nc2ccccc2[N+](=O)[O-])ccc1Cl	MCF10A rereplic inconclusive, SW480 rerep 16µM, VP16 counter inconclusive, ELG1 DNA repair inconclusive
COc1cc(NC(=O)c2cc3ccccc3cc2O)c(OC)cc1Cl	MCF10A rereplic inconclusive, RORg inh inconclusive, ELG1 DNA repair inconclusive
COCCn1cnc2c1c(=O)n(CC(=O)NC(=O)NC(C)(C)C)c(=O)n2Cc1ccccc1	none
CN(N=Cc1cccc2cccnc12)c1ccc([N+](=O)[O-])cc1[N+](=O)[O-]	none (no result: RORg inh, VP16 counter, ELG1 DNA repair)
COc1cccc(C2CC(c3cccs3)=NN2C(=S)Nc2ccccc2)c1OC (centres undefined)	RORg inh 8.9µM, SW480 rerep inconclusive
COc1ccccc1NC(=S)N=Nc1c(O)[nH]c2ccc(Br)cc12	MCF10A rereplic inconclusive, RORg inh 2µM, VP16 counter 5.6µM, ELG1 DNA repair inconclusive
O=C(O)COc1ccc(/C=N/NC(=O)c2ccc(-c3csc(Nc4ccc(Cl)cc4)n3)cc2)cc1	MCF10A rereplic 9.2µM
Cc1ccc(S(=O)(=O)c2ccc([N+](=O)[O-])cn2)cc1	MCF10A rereplic inconclusive, RORg inh 3.2µM, VP16 counter 3.5µM
CCCC12CN3CC(C)(CN(C1)C3c1cccs1)C2=O (centres undefined)	none
Cc1cc(-c2cccs2)c2c(N)c(C(=O)c3ccc4c(c3)OCO4)sc2n1	MCF10A rereplic 14.6µM, SW480 rerep 1.3µM, ELG1 DNA repair inconclusive
C[C@]12CC[C@@H]3c4ccc(O)cc4CC[C@H]3[C@@H]1CCC2OC(=O)CCC1CCCC1 (some centres undefined)	MCF10A rereplic 24µM, SW480 rerep inconclusive, VP16 counter inconclusive (no result: ELG1 DNA repair)
O=Nc1c(O)n(Cc2ccc(Cl)cc2)c2ccccc12	MCF10A rereplic inconclusive, RORg inh inconclusive, VP16 counter 11µM
O=C1CC/C=C\C[C@@H](CC(=O)N(CCO)Cc2ccccc2)C(=O)N2CCC[C@H]2CO1	none (no result: RORg inh, VP16 counter)
CC(=O)c1c(C)[nH]c(C(=O)N2CC(C)CC(C)C2)c1C (centres undefined)	none
c1ccc(-c2csc3ncnc(N4CCc5ccccc5C4)c23)cc1	MCF10A rereplic inconclusive, RORg inh inconclusive, SW480 rerep inconclusive, VP16 counter 13µM, ELG1 DNA repair inconclusive
O=C(O)/C=C/c1cccc(NS(=O)(=O)c2ccccc2)c1	none
CCC1(C)Cc2nc3[nH]c(=S)n(-c4ccccc4C)c(=O)c3cc2CO1 (centres undefined)	RORg inh 6.3µM, VP16 counter 10µM
Cc1c(N(C)C)nc2ccccc2c1N	none
CCOc1ccc(NC(=S)NC(=O)c2c(Cl)c(C)nn2C)c([N+](=O)[O-])c1	RORg inh 10µM, VP16 counter inconclusive, ELG1 DNA repair inconclusive
C/C(=N/NC(=O)c1ccc(C)s1)c1cccc(NC(=O)COc2ccc(Cl)cc2Cl)c1	MCF10A rereplic 9.2µM, SW480 rerep inconclusive, ELG1 DNA repair inconclusive
COc1ccc(-c2csc(NC(=S)NC(=O)c3ccco3)n2)cc1Br	MCF10A rereplic inconclusive, RORg inh 7.94µM, VP16 counter inconclusive
CCOc1ccc2nc(C)cc(Nc3cccc([N+](=O)[O-])c3)c2c1	MCF10A rereplic 18µM, RORg inh inconclusive, SW480 rerep inconclusive, VP16 counter inconclusive
Cc1c(C(=O)N2CCN(c3ccccc3)CC2)sc2ncnc(N3CCC(C)CC3)c12	none (no result: MCF10A rereplic, SW480 rerep)
COc1cccc(CNS(=O)(=O)c2ccc3c(c2)CC(C)N3C(=O)C2CC2)c1 (centres undefined)	SW480 rerep inconclusive, VP16 counter inconclusive
Cc1ccc(NC(=O)c2cc(-c3ccc(C)c(C)c3O)n[nH]2)cc1C	none
COc1ccc(C2=NOC(Cn3nc(-c4ccccc4)cc3C(=O)NCc3ccccc3OC)C2)cc1 (centres undefined)	MCF10A rereplic inconclusive, ELG1 DNA repair inconclusive (no result: RORg inh, VP16 counter)
